Source: PubChem
An excerpt weighted towards active compounds, which were near 2.6% of everything screened.
PAFAH1B2 inh: inhibitors of human PAFAH1B2; P68402; inhibition, % at 3.39 µM; recombinant PAFAH1B2, FP-rhodamine activity probe, fluorescence polarization; 1.2% of 340,000 active;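 active = inhibition above the mean of all tested compounds plus 3 SD, cut at about 24% in these data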
Target sequence (P68402 whole entry, looked up): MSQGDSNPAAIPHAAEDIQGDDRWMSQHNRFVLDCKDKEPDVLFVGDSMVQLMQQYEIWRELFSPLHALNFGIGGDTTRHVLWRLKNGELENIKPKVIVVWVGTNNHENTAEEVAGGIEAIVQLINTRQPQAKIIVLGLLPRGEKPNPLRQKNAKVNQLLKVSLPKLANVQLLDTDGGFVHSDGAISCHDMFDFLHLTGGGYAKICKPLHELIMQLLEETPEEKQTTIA
PAFAH2 inh: PAFAH2 (human) inhibition | Q99487 | recombinant PAFAH2, FP-rhodamine activity probe, fluorescence polarization | inhibition, % at 3.39 µM | 0.99% of 340,000 active;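 active = inhibition above the mean over all tested compounds plus 3 SD, cut at about 30% in these data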;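 note: inhibitors block probe labeling of enzyme so polarization drops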
PKA-R1A act: activates the PKA-R1A holoenzyme complex; activation, % at 11.4 µM; PKA-R1A dissociation, Cy5-IP20 fluorescence polarization; scaled: DMSO 0%, 113 µM cGMP 100%; P00514+P68181; AID 504707; 0.083% of 340,000 active;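 active = percent activation above the mean of all tested compounds plus 3 SD, cut at about 19% in these data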;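 note: higher means more PKAc released from R1A so a rise in polarization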
PKA-R2B activ: activates the human PKA-R2B holoenzyme complex | P22694+P31323 | PKA-R2B holoenzyme dissociation, Cy5-IP20 fluorescence polarization; R2B truncated from residue 108, S112A mutant; 0% DMSO only, 100% 113 µM cGMP | activation, % at 11.4 µM | 0.079% of 340,000 active;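 active = activation above a cutoff set at the mean over all compounds plus 3 SD, cut at about 18% in these data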;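 note: higher means more holoenzyme dissociation and a rise in polarization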
PAFAH1B3 FP inh: PAFAH1B3 (human) inhibition | Q15102 | inhibition, % at 3.39 µM | 0.28% of 340,000 active | recombinant PAFAH1B3, FP-rhodamine probe, fluorescence polarization;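 active = inhibition above the screen-wide average of all tested compounds plus 3 SD, cut at about 25% in these data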
pPAFAH inh: pPAFAH (human) enzyme inhibition; 1.5% of 330,000 active; recombinant pPAFAH, FP-rhodamine probe fluorescence polarization; inhibition, % at 3.39 µM;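 active = inhibition above the mean inhibition across the screen plus 3 SD, cut at about 25% in these data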;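 note: inhibitors block binding of the rhodamine activity-based probe so polarization drops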
PAFAH2 FP conf: PAFAH2 (human) inhibition, confirmed. shares compounds with PAFAH2 inh. recombinant PAFAH2, FP-rhodamine activity probe, fluorescence polarization. inhibition, % at 3.39 µM. 65% of 2,300 active;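 active = mean inhibition over three repeats above a set limit taken from the earlier primary screen, cut at about 30% in these data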;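 note: inhibitor blocks binding of rhodamine activity probe so polarization falls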
Numbers stand for hits.

`O=C(O)c1cccc2c1C(=O)c1ccccc1C2=O` gave PAFAH1B2 inh inactive, PAFAH2 inh inactive, PKA-R1A act inactive, PKA-R2B activ inactive, PAFAH1B3 FP inh inactive and pPAFAH inh inactive.
Cc1ccc(S(=O)(=O)NCCC(=O)Nc2ccncc2)cc1C was read as PAFAH1B2 inh inactive, PAFAH2 inh inactive, PKA-R1A act inactive, PKA-R2B activ inactive, PAFAH1B3 FP inh inactive and pPAFAH inh inactive.
Cc1ccn(C(=O)c2ccc(NC(=O)CC(C)C)cc2)n1 was read as PAFAH1B2 inh inactive, PAFAH2 inh 62, PKA-R1A act inactive, PKA-R2B activ inactive, PAFAH1B3 FP inh inactive, pPAFAH inh inactive and PAFAH2 FP conf 56.
OCC1OC(Oc2cccc3ccccc23)C(O)C(O)C1O (configuration not stated) was read as PAFAH1B2 inh inactive, PAFAH2 inh inactive, PKA-R1A act inactive, PKA-R2B activ inactive, PAFAH1B3 FP inh inactive and pPAFAH inh inactive.
For CCOc1ccc(C(=O)NCC(=O)NCC(c2cccs2)N2CCOCC2)cc1 (configuration not stated) the results were PAFAH1B2 inh inactive, PAFAH2 inh inactive, PKA-R1A act inactive, PKA-R2B activ inactive, PAFAH1B3 FP inh inactive and pPAFAH inh inactive.
CCN(CC)S(=O)(=O)c1ccc(Cl)c(NC(=O)COC(=O)C2CCCCC2)c1 was read as PAFAH1B2 inh inactive, PAFAH2 inh 46, PKA-R1A act inactive, PKA-R2B activ inactive, PAFAH1B3 FP inh inactive, pPAFAH inh inactive and PAFAH2 FP conf 31.
O=C(COC(=O)c1cccs1)Nc1cccc(S(=O)(=O)NC2=NCCCCC2)c1 was read as PAFAH1B2 inh inactive, PAFAH2 inh 48, PKA-R1A act inactive, PKA-R2B activ inactive, PAFAH1B3 FP inh inactive, pPAFAH inh inactive and PAFAH2 FP conf 36.
COc1ccc(C(=O)OCc2nnc(-c3ccccc3)o2)cc1S(=O)(=O)N1CCOCC1 was read as PAFAH1B2 inh inactive, PAFAH2 inh 79, PKA-R1A act inactive, PKA-R2B activ inactive, PAFAH1B3 FP inh inactive, pPAFAH inh inactive and PAFAH2 FP conf 71.
O=C1NN(c2ccccc2)C(=O)/C1=C/c1ccc(-c2ccc(C(=O)O)cc2)o1 was read as PAFAH1B2 inh inactive, PAFAH2 inh 31, PKA-R1A act inactive, PKA-R2B activ inactive, PAFAH1B3 FP inh inactive, pPAFAH inh inactive and PAFAH2 FP conf inactive.
O=C(COC(=O)c1ccc(Cl)nc1)Nc1cc(S(=O)(=O)N2CCCCC2)ccc1Cl was read as PAFAH1B2 inh inactive, PAFAH2 inh 38.2, PKA-R1A act inactive, PKA-R2B activ inactive, PAFAH1B3 FP inh inactive, pPAFAH inh inactive and PAFAH2 FP conf inactive.
Screening COc1ccccc1C/C(N)=N/OC(=O)c1ccc2c(c1)OCO2 returned PAFAH1B2 inh inactive, PAFAH2 inh 77, PKA-R1A act inactive, PKA-R2B activ inactive, PAFAH1B3 FP inh inactive, pPAFAH inh inactive and PAFAH2 FP conf 79.
COc1ccc(C(C)=O)cc1CSc1nc2ccccc2c(=O)n1-c1ccccc1 was read as PAFAH1B2 inh inactive, PAFAH2 inh inactive, PKA-R1A act inactive, PKA-R2B activ inactive, PAFAH1B3 FP inh inactive and pPAFAH inh inactive.
O=C1CSC(=S)N1c1ccc(F)cc1 was read as pPAFAH inh inactive.
COc1ccc(OC)c(S(=O)(=O)NCC(=O)O)c1 was read as PAFAH1B2 inh inactive, PAFAH2 inh inactive, PKA-R1A act inactive, PKA-R2B activ inactive, PAFAH1B3 FP inh inactive and pPAFAH inh inactive.
